Results reported in PubChem BioAssay (Tox21).
Several values for one entry are separate records, joined by “and”; a condition that tells them apart may be missing. Equal entries are not always repeated. Records with an inconclusive call do not appear. A call without a number means that no potency is given here. A structure can be active in one record and inactive in another. Activity calls are given as the source filed them. Calls come from the whole dose curve; as a rule, active = well fitted curve in the direction sought with a large enough effect in the repeat runs; inconclusive = weak or mixed curves; inactive = no such curve, though single readings can be large; an effect the other way counts as inactive or inconclusive.

Assays:
[1] = biological target: Cytochrome P450 2C9 (Homo sapiens) (UniProt P11712); assay: Cytochrome P450 Family 2 Subfamily C Member 9 (CYP2C9) small molecule antagonists: luciferase reporter qHTS assay (AID 1671198); details: P450-Glo CYP2C9 enzyme assay, luciferin luminescence; series mostly up to 115 µM
Chain of Cytochrome P450 2C9 (Homo sapiens) (P11712 whole entry, looked up): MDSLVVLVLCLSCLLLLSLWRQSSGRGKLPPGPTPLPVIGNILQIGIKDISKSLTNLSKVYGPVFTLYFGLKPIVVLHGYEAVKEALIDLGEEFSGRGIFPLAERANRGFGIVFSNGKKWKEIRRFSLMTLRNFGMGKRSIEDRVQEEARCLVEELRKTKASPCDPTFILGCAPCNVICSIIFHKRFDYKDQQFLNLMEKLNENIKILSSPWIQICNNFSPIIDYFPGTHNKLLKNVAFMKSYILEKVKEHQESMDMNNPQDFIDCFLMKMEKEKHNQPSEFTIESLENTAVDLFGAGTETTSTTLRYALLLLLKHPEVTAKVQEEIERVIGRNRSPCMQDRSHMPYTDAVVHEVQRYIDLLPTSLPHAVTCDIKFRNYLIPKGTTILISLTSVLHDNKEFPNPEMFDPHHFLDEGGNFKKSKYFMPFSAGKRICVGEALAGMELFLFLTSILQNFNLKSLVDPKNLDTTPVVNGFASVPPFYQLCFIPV
In short: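 P450-Glo proluciferin substrate with CYP2C9 enzyme; 10 min RT preincubation, then NADPH regeneration 1 h at 37C; luciferin detection reagent 20 min RT, luminescence in relative luminescence units.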

[2] = biological target: Cytochrome P450 1A2 (Homo sapiens) (UniProt P05177); assay: Cytochrome P450 Family 1 Subfamily A Member 2 (CYP1A2) small molecule antagonists: luciferase reporter qHTS assay (AID 1671199); details: P450-Glo CYP1A2 enzyme, luciferin luminescence, 1 h; series mostly up to 115 µM
Chain of Cytochrome P450 1A2 (Homo sapiens) (P05177 whole entry, looked up): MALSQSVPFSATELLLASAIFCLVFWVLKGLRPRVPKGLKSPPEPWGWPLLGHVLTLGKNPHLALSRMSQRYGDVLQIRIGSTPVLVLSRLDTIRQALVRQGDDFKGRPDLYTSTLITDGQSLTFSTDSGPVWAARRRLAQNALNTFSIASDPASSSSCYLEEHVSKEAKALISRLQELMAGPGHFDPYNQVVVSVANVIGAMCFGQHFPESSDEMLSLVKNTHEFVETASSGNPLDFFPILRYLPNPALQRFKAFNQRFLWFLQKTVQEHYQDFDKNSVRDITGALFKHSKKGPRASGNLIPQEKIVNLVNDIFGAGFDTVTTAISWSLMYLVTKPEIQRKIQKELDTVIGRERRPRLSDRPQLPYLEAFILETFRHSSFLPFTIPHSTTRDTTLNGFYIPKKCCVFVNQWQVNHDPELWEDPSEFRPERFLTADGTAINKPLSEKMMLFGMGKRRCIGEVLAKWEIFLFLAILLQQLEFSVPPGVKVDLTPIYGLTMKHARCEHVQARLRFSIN
In short: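 Read-out is luminescence from luciferin detection reagent (20 min) proportional to CYP1A2 activity; compounds in DMSO preincubated 10 min with enzyme and proluciferin substrate, then NADPH regeneration solution, 1 h, room temperature.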

[3] = biological target: Voltage-gated inwardly rectifying potassium channel KCNH2 (Homo sapiens) (UniProt Q12809); assay: Human Ether-a-go-go-Related Gene (hERG) channel small molecule antagonists: fluorescence cell-based qHTS assay (AID 1671200); details: hERG-U2OS cells, FluxOR thallium flux fluorescence; series mostly up to 76.8 µM
Chain of Voltage-gated inwardly rectifying potassium channel KCNH2 (Homo sapiens) (Q12809 whole entry, looked up): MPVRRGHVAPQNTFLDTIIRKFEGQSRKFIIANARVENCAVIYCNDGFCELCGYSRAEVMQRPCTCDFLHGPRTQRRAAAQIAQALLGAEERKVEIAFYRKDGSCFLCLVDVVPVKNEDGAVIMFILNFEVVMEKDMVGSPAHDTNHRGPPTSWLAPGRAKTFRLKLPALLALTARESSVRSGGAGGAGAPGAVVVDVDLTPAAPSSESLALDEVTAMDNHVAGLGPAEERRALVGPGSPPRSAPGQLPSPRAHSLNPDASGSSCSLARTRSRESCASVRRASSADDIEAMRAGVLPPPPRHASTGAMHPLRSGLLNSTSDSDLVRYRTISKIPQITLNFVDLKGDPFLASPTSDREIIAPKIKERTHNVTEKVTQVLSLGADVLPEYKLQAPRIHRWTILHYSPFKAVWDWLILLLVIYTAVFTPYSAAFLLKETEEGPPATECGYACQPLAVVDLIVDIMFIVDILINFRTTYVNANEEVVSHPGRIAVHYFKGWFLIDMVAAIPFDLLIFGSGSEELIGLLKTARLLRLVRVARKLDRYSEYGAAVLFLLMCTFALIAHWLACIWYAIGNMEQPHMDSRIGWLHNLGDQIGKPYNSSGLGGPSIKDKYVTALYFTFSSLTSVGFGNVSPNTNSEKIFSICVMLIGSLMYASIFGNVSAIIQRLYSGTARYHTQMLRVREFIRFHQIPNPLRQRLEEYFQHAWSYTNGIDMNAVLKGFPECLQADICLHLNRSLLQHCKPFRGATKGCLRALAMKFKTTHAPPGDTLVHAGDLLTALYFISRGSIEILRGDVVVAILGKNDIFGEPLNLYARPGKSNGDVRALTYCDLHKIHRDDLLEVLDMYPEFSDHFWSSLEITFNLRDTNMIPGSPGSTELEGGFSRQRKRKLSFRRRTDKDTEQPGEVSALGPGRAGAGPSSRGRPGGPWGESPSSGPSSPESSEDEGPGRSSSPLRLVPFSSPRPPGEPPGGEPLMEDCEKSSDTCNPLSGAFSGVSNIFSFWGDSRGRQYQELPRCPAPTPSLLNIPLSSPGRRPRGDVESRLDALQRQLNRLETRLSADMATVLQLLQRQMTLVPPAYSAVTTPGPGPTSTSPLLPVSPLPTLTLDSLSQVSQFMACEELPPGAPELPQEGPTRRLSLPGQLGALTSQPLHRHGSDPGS
In short: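 Quantitative HTS in hERG-U2OS cells: thallium entry through the channel reports activity, read as continuous 480/540 nm fluorescence over 2 min after stimulus addition.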

[4] = biological target: Cytochrome P450 3A4 (Homo sapiens) (UniProt P08684); assay: Cytochrome P450 Family 3 Subfamily A Member 4 (CYP3A4) small molecule antagonists: luciferase reporter qHTS assay (AID 1671201); details: P450-Glo CYP3A4 enzyme, luciferin luminescence, 1 h; series mostly up to 115 µM
Chain of Cytochrome P450 3A4 (Homo sapiens) (P08684 whole entry, looked up): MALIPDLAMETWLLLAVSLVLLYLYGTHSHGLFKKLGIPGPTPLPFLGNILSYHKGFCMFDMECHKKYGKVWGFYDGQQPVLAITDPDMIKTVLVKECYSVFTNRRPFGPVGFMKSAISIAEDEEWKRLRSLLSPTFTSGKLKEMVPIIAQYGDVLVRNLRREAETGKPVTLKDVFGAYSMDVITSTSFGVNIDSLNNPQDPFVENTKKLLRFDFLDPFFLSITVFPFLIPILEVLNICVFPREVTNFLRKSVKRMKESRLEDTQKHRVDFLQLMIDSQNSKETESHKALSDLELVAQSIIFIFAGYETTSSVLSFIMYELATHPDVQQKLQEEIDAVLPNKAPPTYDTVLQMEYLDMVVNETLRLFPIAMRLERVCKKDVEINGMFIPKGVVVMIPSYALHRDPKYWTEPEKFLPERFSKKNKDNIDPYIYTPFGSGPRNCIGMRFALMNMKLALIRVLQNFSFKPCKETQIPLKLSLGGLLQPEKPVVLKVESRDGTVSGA
In short: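 Inhibition of CYP3A4 is measured as loss of light: the enzyme converts a proluciferin substrate to luciferin, detected luminescently. Reaction ran 1 h at room temperature with NADPH regeneration after a 10 min compound preincubation.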
Note: nearly all actives have a fitted effect of over 50% in size.
Potency is the fitted concentration of half-maximal effect.

SMILES	Potency [1]	Potency [2]	Potency [3]	Potency [4]
CC1(C)C(=O)N(Cl)C(=O)N1Cl	inactive	inactive	inactive	
COc1cc(NC(=O)CC(C)=O)c(OC)cc1Cl	40.1 µM (active) and 39.9 µM (active)	3.57 µM (active) and 5.64 µM (active)	inactive	14.2 µM (active) and 15.9 µM (active)
COc1ccc2cc3[n+](cc2c1OC)CCc1cc2c(cc1-3)OCO2	inactive	25.4 µM (active) and 14.4 µM (active)	inactive	
COc1ccc(N)c(OC)c1	15.3 µM (active) and 35.6 µM (active)	39.9 µM (active)	inactive	
O=[N+]([O-])c1ccccc1C(F)(F)F	inactive	inactive	inactive	inactive
O=C(NCC1CCCCN1)c1cc(OCC(F)(F)F)ccc1OCC(F)(F)F (centres undefined)	inactive	inactive	15.2 µM (active) and 9.52 µM (active)	
CC(=O)OC/C=C(\C)CCC=C(C)C	inactive and 39.9 µM (active)	inactive	inactive	
C[n+]1ccn(CCO)c1	inactive	inactive	inactive	
CC(=O)OCc1ccc2c(c1)OCO2	25.2 µM (active) and 35.6 µM (active)	2.01 µM (active) and 2.52 µM (active)	inactive	20.1 µM (active) and 39.9 µM (active)
OCc1ccc(Cl)cc1Cl	inactive	39.9 µM (active)	inactive	inactive
Cc1ccncc1	inactive	inactive	inactive	
C=C(C)CC(C)(C)C	inactive	inactive	inactive	inactive
O=C(O)C1=NN(c2ccc(S(=O)(=O)O)cc2)C(=O)C1	inactive	35.6 µM (active) and inactive	inactive	inactive
CCCCCCCCO	inactive	37.1 µM (active)	inactive	inactive
NC(N)=S	inactive	inactive	inactive	
Cc1cc(C)c(O)c(C)c1	35.6 µM (active) and 79.6 µM (active)	35.6 µM (active) and 28.3 µM (active)	inactive	inactive
CC1=CC(=O)CC(C)(C)C1	inactive	36.6 µM (active) and inactive	inactive	inactive
CN=C(NC#N)NCCSCc1nc[nH]c1C	19.8 µM (active) and 15.5 µM (active)	inactive	inactive	
CCCCC(=O)O	inactive	inactive	inactive	
O=C(Cl)c1ccc(C(=O)Cl)cc1	inactive	inactive and 63.3 µM (active)	inactive	inactive
Cc1ccc(C)c(S(=O)(=O)O)c1	inactive	inactive	inactive	

SMILES	Potency [1]	Potency [2]	Potency [3]	Potency [4]
CCCCCC(C)=O	inactive	inactive	inactive	
CC(=O)OCCC(C)C	inactive	inactive	inactive	inactive
O=C1O[C@H]([C@H](O)CO)C(O)=C1O	inactive	inactive	inactive	
C1CCCNCC1	inactive	inactive	inactive	
CCCOCC(C)O (centres undefined)	inactive	inactive	inactive	inactive
C=CC(C)(C)C	inactive	44.8 µM (active)	inactive	
CC(=O)CC(=O)N(C)C	inactive	inactive	inactive	inactive
Cc1ccc(C(C)C)cc1	inactive	inactive	inactive	inactive
Cc1ccccc1C=O	inactive	inactive	inactive	inactive
CCCCCCCCCCCCCC(=O)O	inactive	inactive and 71 µM (active)	inactive	inactive
CC(=O)OC(C)(C)C1CC=C(C)CC1 (centres undefined)	39.9 µM (active)	inactive	inactive	
Cc1ccc(Cl)cc1	63.3 µM (active)	inactive	inactive	
CCCCCNCCCCC	inactive	inactive	inactive	
Cc1cc(CC(=O)O)n(C)c1C(=O)c1ccc(Cl)cc1	inactive	inactive	inactive	
CCCCCCCC(=O)O	inactive	inactive	inactive	inactive
CCCCCCC(=O)O	inactive	inactive	inactive	
Cc1ccc([N+](=O)[O-])cc1N		11.2 µM (active) and 8.94 µM (active)	inactive	
CC(C)(CO)CO	inactive		inactive	inactive
Cc1ncc(CO)c(CO)c1O		inactive	inactive	
c1cnc2c(c1)ccc1cccnc12	8.94 µM (active)	10.1 µM (active) and 14.2 µM (active) and 11.2 µM (active)	inactive	inactive
